Activity score data for 107 molecules are collected here from PubChem BioAssay AID1814 (Broad Institute, 2009).

Molecules are shown by their SMILES. Hit rate of the full screen: of about 300,000 compounds, about 22,000 (7.3%) were called active. Inconclusive results (about 2%) are left out. Many of the other results were omitted from the sample, so actives are more common in it than they were. Values without a mark were called inactive. No stated cut-off is given here; in the data, active means activity score below about -60%; inconclusive means mostly about -28% to -61%; inactive means positive scores.

The nature of the test: Activators working through SNCA 5'UTR binding (MLPCN) (AID 1814). The settings on record: alpha-synuclein 5'UTR reporter, activators screen; hits give low values; tested at 7.5 µM.
As to `O=C(CSc1ccccc1)Nc1ccc(C(=O)Nc2cccc(O)c2)cc1`, the activity score is -104% (active). As to `COc1ccccc1Cc1nc(-c2ccc(C)cc2)no1`, the activity score is -97.1% (active). Under `COc1ccc(/C(O)=C2/C(=O)C(=O)N(CCCN(C)C)C2c2ccccc2)cc1OC` (configuration not stated) stands -86.9% (active); under `CCCc1ccc(OCCNC(=O)c2ccco2)cc1`, -90.6% (active).

Turning to `CCC(C)NC(=O)CCCc1ccccc1` (configuration not stated), the activity score was -63.7% (active). For `COc1ccc(-n2nnnc2-c2nc3ccccc3s2)cc1` the value was -77.3% (active); for `COc1ccccc1C1C2=C(COC2=O)Nc2cc3c(cc21)OCO3` (configuration not stated), 98.1%. For `CSc1nc(-c2ccccc2)nc(C(Cl)Cl)n1` the value was 114%; for `O=[N+]([O-])c1ccc2c(c1)C(O)n1nc(-c3ccccc3)nc1S2` (configuration not stated), -63.3% (active); for `O=c1c2c(-c3ccccc3)ccnc2[nH]n1-c1ccccc1`, -127% (active). For `CN(CCO)c1ccc(/C=N/Nc2nncc3ccccc23)cc1` the value was 57.2%; for `CCn1c(CNc2ccc(OC)cc2)nnc1SCC(=O)c1ccc(OC)cc1`, -63.6% (active); for `O=C(NCCc1c[nH]c2ccccc12)c1cc2ccccc2oc1=O`, -188% (active). In the case of `CCCC1=Nc2cc(C(=O)NCc3ccco3)ccc2Sc2ccccc21`, the activity score was 87.6%. Consider `O=C(c1cc(COc2ccc(F)cc2F)on1)N1CCOCC1`, for which the activity score was -124% (active).

For `C=CCN(C(=O)Nc1ccc2c(c1)nc(C)n2C)c1ccccc1`, the activity score was -71.4% (active). Under `O=[N+]([O-])c1ccccc1N/N=C1\CCc2ccccc21` stands -187% (active); under `NC(=O)Nc1ccccc1C(=O)NCCc1ccccc1`, -90.2% (active). As for `COc1ccc2c(c1)CCc1c(C(=O)N3CCCC3)noc1-2`, the activity score is -103% (active). For `Cc1sc(NC(=O)C2=COCCO2)c(C#N)c1C` the value was -110% (active). Regarding `CC(=O)N1CCC(C(=O)Nc2nc(-c3ccccc3)ns2)CC1`, the activity score was -82.9% (active). For `O=C(COC(=O)c1cccc(Br)c1)Nc1cccc2c1C(=O)c1ccccc1C2=O` the value was -79% (active). On to `CS(=O)(=O)N1CCc2cc(C(=O)Nc3ccccc3)ccc21`, for which the activity score was -104% (active).

For the molecule `COc1ccc(C(=O)Nc2sc(C)c(C)c2CN2CCOCC2)cc1`, the activity score was -83.7% (active).

In the case of `O=C(CSc1nc2ccccc2o1)N/N=C/c1ccccc1C(=O)O`, the activity score was -97.9% (active).

Take `O=C(CNC(=O)c1ccccc1F)c1ccc(Br)cc1`: the activity score is -97.5% (active). For `CC(=O)Nc1cccc(C(=O)OCC(=O)NCc2cc(C)c(O)c(C)c2)c1` the value was -62.5% (active); for `CSc1nc2ccc(NC(=O)c3c(F)cccc3F)cc2s1`, -166% (active). For the molecule `O=C(CN1CCCCCC1)Nc1ccc(Br)cc1Br`, the activity score was -101% (active). Consider `Cc1cc(Nc2ccc(Br)cc2)nc2ccccc12`, for which the activity score is -83.2% (active). For `CN1CCN(c2ccc(NC(=O)c3ccccc3)cc2)CC1` the value was -102% (active); for `COc1cccc(/C=C/c2ccc3ccccc3n2)c1OC(C)=O`, 83.1%. Under `Cc1ccc(Cl)c(OCC(=O)N2CCc3ccccc3C2)c1` stands -117% (active). For `O=C(Nc1ccccc1)c1ccc2nsnc2c1`, the activity score was -119% (active). Take `COc1ccc2[nH]cc(CCN3C(=O)c4ccc(C(=O)O)cc4C3=O)c2c1`: the activity score was -169% (active).

As to `CCNC(=O)CSc1nc(-c2ccccc2)cs1`, the activity score is -105% (active). Under `COc1ccc(CCn2c(=N)c(C(=O)NCc3ccco3)cc3c(=O)n4cccc(C)c4nc32)cc1` stands -87.1% (active). Take `Nc1c(C(=O)Nc2ccc3c(c2)OCCO3)nnn1Cc1ccccc1`: the activity score was -194% (active).

Consider `O=C(N/N=C/c1ccc(OCc2ccccc2)cc1)c1ccc(O)cc1`, for which the activity score is -70.7% (active). For `O=C(Nc1ccccc1F)c1ccc2c(c1)OCO2` the value was -199% (active); for `CN(C)CCNC(=O)c1[nH]nc2c1CCc1ccccc1-2`, -73.6% (active); for `COc1ccc(N2CCN(C(=O)c3cccs3)CC2)cc1`, -69.4% (active). For `CN(C)c1nc(N)nc(CSc2nnnn2-c2cccc3ccccc23)n1` the value was 68.9%; for `CCN1CCN(C(=O)CSc2ccc(C)cc2)CC1`, -69.7% (active). For the molecule `CNC(=S)N/N=C/c1ccc(N2CCOCC2)s1`, the activity score is -100% (active).

In the case of `Cc1ccc2nc(/C(C#N)=C\c3ccc(OC(=O)c4cccs4)cc3)[nH]c2c1`, the activity score was -283% (active). `O=C(Nc1cccc(-c2nc3ncccc3o2)c1)c1ccco1`: the activity score is -72.9% (active). On to `O=[N+]([O-])c1ccc2oc(-c3cccc(O)c3)nc2c1`, for which the activity score is -91.7% (active). Take `O=C(c1cnn(-c2ccc(Cl)cc2)c1)c1ccccc1O`: the activity score was -238% (active). Under `Cc1ccc(NC(=O)c2ccc(Oc3ncccn3)cc2)cc1` stands -124% (active); under `O=C(CC1SCCNC1=O)Nc1ccc(Cl)c(Cl)c1` (configuration not stated), -77.7% (active); under `Cc1ccc(O)c(CNc2nc3ccccc3[nH]2)c1`, -69.9% (active). Under `CSc1nc(N(C)NC(=O)c2cccc(C)c2)c2ccccc2n1` stands 114%.

Turning to `COc1ccc(OCCCn2cccc2/C=C2/C(=N)N3OC(C)=CC3=NC2=O)cc1`, the activity score is -95.9% (active). Turning to `COc1ccc(NC(=O)Nc2cccc3cccnc23)cc1`, the activity score is -211% (active).

With `Cn1sc(NC(=O)c2ccccc2)nc1=O`, the activity score was -72.7% (active).

As to `COc1ccc(-c2cc3n(n2)CCc2nc4ccccc4n2-3)cc1`, the activity score was -137% (active).

`CC(Cc1cccs1)NC(=O)c1cccc(Cl)c1` (configuration not stated): the activity score is -95.5% (active). As to `O=C(Nc1ccccc1)Nc1ccc(C(F)(F)F)cn1`, the activity score is -120% (active). Under `O=C(c1ccccc1)c1ccc(OC(=O)N2CCCC2)cc1` stands -65.8% (active); under `COc1ccccc1N1CCN(C(=O)c2cc(=O)c3cc(C)cc(C)c3o2)CC1`, 78.3%. Under `O=C(Nc1ccccc1Cl)Nc1cccc2cccnc12` stands -162% (active); under `S=C(NCCc1ccccc1)Nc1ccccc1`, -89.3% (active). For `COc1ccccc1OCC(=O)O/N=C(\N)c1ccccn1` the value was -121% (active); for `CC1Cc2ccccc2N1C(=O)CSc1nc2ccccc2o1` (configuration not stated), -87.9% (active).

As for `O=C(Nc1cccc([N+](=O)[O-])c1)c1ccc2c(c1)OCO2`, the activity score was -99.5% (active).

In the case of `Cc1ccc(NC(=S)NC2CCCC2)cc1`, the activity score is -65.1% (active). Under `COc1ccc(-c2c(C#Cc3ccccc3)c3ccccc3n2C)cc1` stands -87.3% (active); under `CCCCOc1ccc(CSC(=N)N)cc1[N+](=O)[O-]`, -91.9% (active).

Consider `CCOc1ccc(Nc2oc(Cc3ccccc3)nc2C#N)cc1`, for which the activity score is -109% (active).

Take `O=C(NC1CCCC1)C(=O)c1c[nH]c2ccccc12`: the activity score is -81.6% (active). With `Cc1cccc(N=Nc2c(C)[nH]n(-c3ccccc3)c2=O)c1`, the activity score is -126% (active). `CC1CCN(C(=S)c2ccc(-c3ccc(Cl)cc3Cl)o2)CC1`: the activity score is -91.3% (active).

For `CC(Cc1cccs1)NC(=O)NC1CCCCC1` (configuration not stated), the activity score is -95.9% (active).

As for `O=C(/C=C/Sc1ncn[nH]1)c1ccc(Cl)cc1`, the activity score is -73.9% (active). As for `c1ccc(-c2ccc(OCCN3CCOCC3)cc2)cc1`, the activity score was -93.6% (active). For `Cc1ccc(-c2nn(-c3cccc(F)c3)cc2CNCCc2ccncc2)o1` the value was -74% (active); for `Cc1cccc(-n2c(C)cc(/C=N\NC(=O)c3cccs3)c2C)c1`, -62.2% (active). Take `O=C(NCc1cccnc1)C(=O)Nc1nc(-c2ccccc2)cs1`: the activity score was -99% (active). Under `Cc1c(C(=O)Nc2ccccn2)oc2ccc(Br)cc12` stands -122% (active).

As for `COc1ccc2c(Cl)c(C(=O)NCc3ccco3)sc2c1`, the activity score is -164% (active). As to `COc1ccc(-c2nnc(SC(C)C#N)o2)cc1` (configuration not stated), the activity score was -98.3% (active). As for `Cc1cc(C(=O)N/N=C\C(Br)=C\c2ccccc2)c(C)o1`, the activity score was -124% (active). On to `FC(F)(F)Oc1ccc(-c2cn3cccnc3n2)cc1`, for which the activity score is -80.4% (active).

As to `CCCCCC(=O)Nc1ccc2oc(-c3ccncc3)nc2c1`, the activity score was -80.2% (active). For the molecule `Cc1ccc(/C=N/NC(=S)NC2CCCCC2)o1`, the activity score is -135% (active). For the molecule `Cc1cccc(C(=O)OC(C)CN2CCN(C)CC2)c1` (configuration not stated), the activity score is -64.7% (active). As to `C=CCn1c(=NC(=O)c2cccs2)sc2cc(NC(C)=O)ccc21`, the activity score was -164% (active).

Turning to `COc1ccc(-c2csc(Nc3ccc(O)cc3)n2)cc1`, the activity score was -170% (active). Under `COC(=O)CCC(=O)N1CCCC(CO)(Cc2ccccc2)C1` (configuration not stated) stands -124% (active). As for `Cc1cccc(C(=O)Nc2ccc3c(c2)C(=O)N(CC(C)C)C3=O)c1`, the activity score was -149% (active). Under `NS(=O)(=O)c1ccc(Nc2nc(-c3ccccc3)cs2)cc1` stands -117% (active). Consider `CCCCCOc1ccc(CSC2=NCCN2)cc1[N+](=O)[O-]`, for which the activity score was -150% (active). On to `O=C(NC(=S)Nc1ccccc1C(=O)O)c1ccc(-c2ccc(Br)cc2)o1`, for which the activity score was -123% (active). Turning to `COC(=O)c1sc(NC(=O)c2ccc(OC)cc2OC)nc1C`, the activity score is 101%. For `CCCC(=O)N1c2ccc(-c3csc(N)n3)cc2CC1C` (configuration not stated) the value was -192% (active); for `O=C(Cc1ccc(F)cc1)N/N=C/c1ccc2c(c1)OCO2`, -93.4% (active).

Turning to `CC(=O)Nc1ccc(C(=O)/C=C/c2ccc[nH]2)cc1`, the activity score is -142% (active). Regarding `O=C(CSCc1ccccc1)Nc1ccccc1`, the activity score is -126% (active). For `COc1cc(OC)cc(C(=O)NCC(=O)OCc2csc(-c3ccccc3)n2)c1` the value was -73.7% (active); for `Cc1ccc2nc(N3CCN(C(=O)c4ccco4)CC3)sc2c1`, -216% (active); for `Cc1csc(NC(=O)c2ccc(C)s2)n1`, -174% (active). Under `COC(=O)/C(=C1\Oc2ccc(C(C)(C)C)cc2S1)C(F)(F)F` stands -189% (active); under `CCN1CCN(c2ccc([N+](=O)[O-])cc2C(=O)c2ccc(Cl)cc2)CC1`, -107% (active). For `Cc1ccc(NC(=O)c2sccc2C)cc1[N+](=O)[O-]` the value was -217% (active). Regarding `Oc1ccc(-c2cccc(-c3ccc(O)cc3)c2)cc1`, the activity score is -135% (active). Under `COC(=O)c1sc(NC(=O)c2csc3c2CCCC3)nc1C` stands -228% (active).
